Our source for the composite z-score and z-score values is PubChem BioAssay.

Calls of active or inactive are those of the source.

A short description of assay [1]: binders of probe aFSTL3 on microarray, primary screen, stem cell growth factor project, biochemical, small-molecule microarray, fluorescence 635/667 (AID 1064).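 Note: measures binding of the biotinylated anti-FSTL3 antibody to printed compounds.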 As to conditions: higher = more signal.
Assay [2] in a line: binders from COS7 lysate, DM2A8 probe, primary screen, torsin A project, cell lysate, small-molecule microarray, fluorescence 635/667 (AID 1065). As to conditions: higher = more signal, COS7 lysate expressing mutant human TOR1A.
Assay [3] can be described thus: binders of probe aFGF2 on microarray, primary screen, stem cell growth factor project, biochemical, small-molecule microarray, fluorescence 635/667 (AID 1067).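 Note: measures binding of biotinylated aFGF2 protein to printed compounds on slides; z-score merges feature fluorescence and signal-to-noise across triplicate slides.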 The settings on record: higher = more signal.
Assay [4] in a line: binders of probe aFGF10 on microarray, primary screen, stem cell growth factor project, biochemical, small-molecule microarray, fluorescence 635/667 (AID 1071).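 Note: score merges 667 nm spot intensity and signal to noise from triplicate slides.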 The settings on record: higher = more signal.
For assay [5], the target named is Neurogenic locus notch homolog protein 2 (Homo sapiens) (UniProt Q04721). Briefly: Notch2 binders on small-molecule microarrays, primary screen, biochemical, small-molecule microarray, 635 nm fluorescence, stem cell growth factors (AID 1073). As to conditions: Notch2 binding, higher = more signal.
Neurogenic locus notch homolog protein 2 (Homo sapiens), sequence (Q04721 whole entry, looked up, canonical isoform): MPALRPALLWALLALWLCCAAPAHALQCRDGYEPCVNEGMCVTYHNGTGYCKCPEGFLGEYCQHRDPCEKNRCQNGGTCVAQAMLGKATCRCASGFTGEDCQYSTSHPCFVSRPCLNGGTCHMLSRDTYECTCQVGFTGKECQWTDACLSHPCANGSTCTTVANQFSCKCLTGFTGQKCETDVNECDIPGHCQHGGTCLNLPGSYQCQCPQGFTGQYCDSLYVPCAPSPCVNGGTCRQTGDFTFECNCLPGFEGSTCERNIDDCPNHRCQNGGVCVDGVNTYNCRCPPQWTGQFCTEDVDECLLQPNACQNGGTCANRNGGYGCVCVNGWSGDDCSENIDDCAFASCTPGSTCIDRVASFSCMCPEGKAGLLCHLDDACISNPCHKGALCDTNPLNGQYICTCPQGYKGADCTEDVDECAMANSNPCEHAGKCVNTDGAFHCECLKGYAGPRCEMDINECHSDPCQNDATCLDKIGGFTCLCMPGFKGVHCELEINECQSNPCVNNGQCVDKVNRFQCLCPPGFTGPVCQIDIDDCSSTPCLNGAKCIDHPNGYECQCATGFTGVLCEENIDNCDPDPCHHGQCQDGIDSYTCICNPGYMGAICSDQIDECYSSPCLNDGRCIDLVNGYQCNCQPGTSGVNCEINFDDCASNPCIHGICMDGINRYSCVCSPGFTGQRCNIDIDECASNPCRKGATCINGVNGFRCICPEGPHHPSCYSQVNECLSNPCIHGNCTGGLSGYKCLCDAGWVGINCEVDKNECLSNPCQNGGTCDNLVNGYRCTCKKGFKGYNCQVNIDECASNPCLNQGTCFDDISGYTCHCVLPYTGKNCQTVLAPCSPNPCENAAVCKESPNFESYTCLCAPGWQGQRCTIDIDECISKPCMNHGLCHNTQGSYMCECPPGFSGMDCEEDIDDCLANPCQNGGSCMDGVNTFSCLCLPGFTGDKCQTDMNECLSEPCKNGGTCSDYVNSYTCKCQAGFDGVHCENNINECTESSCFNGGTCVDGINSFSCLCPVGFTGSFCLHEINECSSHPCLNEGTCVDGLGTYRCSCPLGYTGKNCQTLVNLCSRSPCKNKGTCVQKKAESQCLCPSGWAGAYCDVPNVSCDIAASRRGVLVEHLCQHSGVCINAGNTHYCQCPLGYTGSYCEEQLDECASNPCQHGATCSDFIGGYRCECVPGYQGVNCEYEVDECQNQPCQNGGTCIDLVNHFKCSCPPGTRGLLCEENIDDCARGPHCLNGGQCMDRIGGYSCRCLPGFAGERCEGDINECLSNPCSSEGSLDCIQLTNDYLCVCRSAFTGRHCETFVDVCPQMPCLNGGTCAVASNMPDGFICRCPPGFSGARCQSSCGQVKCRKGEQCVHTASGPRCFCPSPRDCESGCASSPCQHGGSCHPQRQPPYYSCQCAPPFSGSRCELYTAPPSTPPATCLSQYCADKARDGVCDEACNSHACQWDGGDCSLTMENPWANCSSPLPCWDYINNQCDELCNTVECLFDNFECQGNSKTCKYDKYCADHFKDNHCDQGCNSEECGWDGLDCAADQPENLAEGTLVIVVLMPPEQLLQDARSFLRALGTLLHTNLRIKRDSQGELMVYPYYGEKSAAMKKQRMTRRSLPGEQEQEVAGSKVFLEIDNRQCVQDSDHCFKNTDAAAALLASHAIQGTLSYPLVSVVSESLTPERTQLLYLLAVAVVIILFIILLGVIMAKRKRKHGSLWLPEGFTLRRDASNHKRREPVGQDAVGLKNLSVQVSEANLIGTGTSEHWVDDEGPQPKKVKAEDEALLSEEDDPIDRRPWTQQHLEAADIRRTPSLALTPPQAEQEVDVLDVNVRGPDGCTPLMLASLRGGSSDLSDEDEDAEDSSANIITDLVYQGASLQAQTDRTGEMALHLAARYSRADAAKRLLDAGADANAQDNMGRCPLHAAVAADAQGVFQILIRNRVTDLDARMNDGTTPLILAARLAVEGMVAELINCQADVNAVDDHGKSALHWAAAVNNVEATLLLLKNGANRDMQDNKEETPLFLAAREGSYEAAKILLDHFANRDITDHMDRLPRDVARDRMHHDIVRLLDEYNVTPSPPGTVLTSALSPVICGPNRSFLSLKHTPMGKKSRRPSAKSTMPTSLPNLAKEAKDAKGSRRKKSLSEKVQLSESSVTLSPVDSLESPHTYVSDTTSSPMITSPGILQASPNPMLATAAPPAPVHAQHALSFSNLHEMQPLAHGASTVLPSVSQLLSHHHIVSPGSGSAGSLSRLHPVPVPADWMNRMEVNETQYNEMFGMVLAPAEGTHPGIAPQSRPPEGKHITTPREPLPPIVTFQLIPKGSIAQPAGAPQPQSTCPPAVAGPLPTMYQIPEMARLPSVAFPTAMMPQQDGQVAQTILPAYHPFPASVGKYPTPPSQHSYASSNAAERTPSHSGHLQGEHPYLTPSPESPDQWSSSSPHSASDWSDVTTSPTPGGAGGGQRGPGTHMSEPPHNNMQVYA
The target of assay [6] is Pro-neuregulin-1, membrane-bound isoform (Homo sapiens) (UniProt Q02297). Briefly: NRG1 binders on small-molecule microarrays, primary screen, psychiatric disease protein project, biochemical, small-molecule microarray, fluorescence 635/667 (AID 1075).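 Note: score combines 667 nm spot fluorescence with signal to noise.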 As to conditions: NRG1 binding, 635 nm fluorescence, higher = more signal.
Pro-neuregulin-1, membrane-bound isoform (Homo sapiens), sequence (Q02297 whole entry, looked up, the tested form may be a part, canonical isoform): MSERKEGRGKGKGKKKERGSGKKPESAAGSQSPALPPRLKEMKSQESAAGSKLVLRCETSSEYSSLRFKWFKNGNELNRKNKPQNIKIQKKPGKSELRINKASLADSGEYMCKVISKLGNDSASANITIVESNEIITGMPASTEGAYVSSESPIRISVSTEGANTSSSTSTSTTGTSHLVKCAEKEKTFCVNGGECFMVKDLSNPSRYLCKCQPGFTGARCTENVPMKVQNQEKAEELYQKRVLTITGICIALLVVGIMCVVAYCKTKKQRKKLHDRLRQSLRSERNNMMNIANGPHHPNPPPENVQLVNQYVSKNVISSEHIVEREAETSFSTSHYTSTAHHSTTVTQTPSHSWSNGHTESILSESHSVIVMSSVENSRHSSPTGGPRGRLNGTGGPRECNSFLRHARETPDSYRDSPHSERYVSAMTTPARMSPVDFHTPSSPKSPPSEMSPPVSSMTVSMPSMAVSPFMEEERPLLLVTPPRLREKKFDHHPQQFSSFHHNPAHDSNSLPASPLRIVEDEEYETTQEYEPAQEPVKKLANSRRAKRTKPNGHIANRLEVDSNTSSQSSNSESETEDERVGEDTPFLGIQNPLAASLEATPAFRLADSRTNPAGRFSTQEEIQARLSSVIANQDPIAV
The test system of assay [7] is Neuregulin-1 EGF-like domain. The assay can be described thus: binders of neuregulin-1 EGF-like domain, primary screen, biochemical, small-molecule microarray, 635 nm fluorescence (AID 1081).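 Note: binding of the protein to compounds printed on small-molecule microarray slides.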 As to conditions: small-molecule microarray binding, higher = more signal.
Assay [8] in a line: FRG1 promoter luciferase signal modulators, primary screen, FRG1 inhibition for FSHD, cell-based, C2C12 myotubes, firefly/Renilla luciferase, luminescence (AID 1084). The settings on record: higher = more signal, called active from +8 up or from −8 down.
Assay [9] in a line: binders of probe aFST on microarray, primary screen, stem cell growth factor project, biochemical, small-molecule microarray, fluorescence 635/667 (AID 1086).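 Note: score merges 667 nm fluorescence with signal-to-noise of each printed compound spot.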 As to conditions: higher = more signal.
A short description of assay [10]: binders of probe aHhip on microarray, primary screen, stem cell growth factor project, biochemical, small-molecule microarray, fluorescence 635/667 (AID 1087).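 Note: score merges spot fluorescence at 667nm with spot signal to noise ratio.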 The settings on record: higher = more signal.
In assay [11] the test system is PRMT1 (protein arginine N-methyltransferase 1). Briefly: PRMT1 binders on small-molecule microarrays, primary screen, biochemical, small-molecule microarray, 635 nm fluorescence (AID 1088).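 Note: binding of Prmt1 protein to compounds spotted on small-molecule microarray slides.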 As to conditions: small-molecule microarray binding, higher = more signal.
Assay [12] is described as follows: yeast growth modulation, basal conditions, primary screen, YJM789 clinical isolate, OD600, 24 h (AID 1089).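 Note: growth of clinical yeast isolate S. cerevisiae YJM 789 seeded 1000 cells per well; test concentration not given here.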 As to conditions: S. cerevisiae YJM789 growth, higher = more signal, called active from +8 up or from −8 down.
Assay [13] is described as follows: fission yeast growth modulation, primary screen, strain 972, OD600, 24 h, no modulator (AID 1090).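 Note: basal condition with compound alone and no growth modifier present; test concentration not given here.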 As to conditions: S. pombe 972 growth, higher = more signal, called active from +8 up or from −8 down.
A short description of assay [14]: S. cerevisiae growth modulation with rapamycin, primary screen, strain BY4716, OD600, 96 h (AID 1091). Note: test concentration not given here. The settings on record: higher = more signal, called active from +8 up or from −8 down.
Assay [15] addresses Torsin-1A-interacting protein 2 (Homo sapiens) (UniProt Q8NFQ8). Briefly: LULL1 binders on small-molecule microarray, primary screen, cell lysate, human LULL1 lysate, 635/667 nm fluorescence (AID 1092).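 Note: probe is lysate of COS7 cells overexpressing human LULL1; score merges per-feature 667 nm fluorescence with signal-to-noise.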 As to conditions: hLULL1 lysate binding, 635 nm fluorescence, higher = more signal.
Assay [16] in a line: E. coli growth modulation, two-sided OD650, primary screen, E. coli filamentation project, strain DRC41, 24 h (AID 1093).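 Note: MC1000 strain lacking acrAB efflux and sulA so SOS filamentation is blocked; test concentration not given here.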 As to conditions: OD650, 24 h, higher = more signal, called active from +8 up or from −8 down.
The nature of assay [17]: small-molecule microarray binders of probe aLefty2, primary screen, biochemical, biotinylated probe, 635/667 nm fluorescence (AID 1094).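 Note: score merges spot fluorescence near 667 nm with spot signal-to-noise ratio.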 As to conditions: higher = more signal.
The subject of assay [18] is Noggin (protein binding on small-molecule microarray). The assay can be described thus: Noggin binders on small-molecule microarray, primary screen, biochemical, 635/667 nm fluorescence (AID 1095).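 Note: score merges 667 nm feature fluorescence with signal to noise over triplicate slides.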 As to conditions: 635 nm fluorescence, higher = more signal.
In assay [19] the target is Neurogenic locus notch homolog protein 3 (Homo sapiens) (UniProt Q9UM47). The assay can be described thus: NOTCH3 binders on small-molecule microarray, primary screen, biochemical, 635/667 nm fluorescence (AID 1096). As to conditions: NOTCH3 binding, 635 nm fluorescence, higher = more signal.
Assay [20] in a line: small-molecule microarray binders of probe aEGFR, primary screen, biochemical, biotinylated probe, 635/667 nm fluorescence (AID 1097).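 Note: probe is a biotinylated anti-EGFR antibody binding compounds printed on slides; score combines fluorescence near 667 nm and signal to noise of each spot.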 As to conditions: higher = more signal.

Torsin-1A-interacting protein 2 (Homo sapiens), sequence (Q8NFQ8 whole entry, looked up): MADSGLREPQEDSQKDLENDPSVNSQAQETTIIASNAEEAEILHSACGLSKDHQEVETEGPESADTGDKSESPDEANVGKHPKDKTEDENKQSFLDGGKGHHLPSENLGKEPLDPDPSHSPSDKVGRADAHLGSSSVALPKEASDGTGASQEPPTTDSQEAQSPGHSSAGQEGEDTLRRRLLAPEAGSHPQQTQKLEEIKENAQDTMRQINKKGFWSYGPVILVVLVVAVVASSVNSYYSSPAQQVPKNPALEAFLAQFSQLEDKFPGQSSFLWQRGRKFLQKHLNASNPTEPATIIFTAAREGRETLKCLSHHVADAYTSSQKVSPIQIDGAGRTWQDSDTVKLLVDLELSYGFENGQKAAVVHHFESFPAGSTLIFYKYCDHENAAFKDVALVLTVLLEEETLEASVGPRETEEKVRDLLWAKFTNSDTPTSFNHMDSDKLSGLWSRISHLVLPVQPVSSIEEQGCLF

As for `CC(C)(C)OC(=O)CC[C@@]1(C(=O)N2CCCCC2)N=C(c2ccc(OCCCO)cc2)O[C@@H]1c1ccccc1N=[N+]=[N-]`, the composite z-score worked out at 0.358 in assay [1]; 0.805 in [2]; 0.147 in assay [3]; 1.03 in assay [4]; 1.66 in assay [5]; 1.89 in assay [6]. Also, the composite z-score is 1.41 in assay [7]; 1.34 in [9]; -0.0237 in assay [10]; 1.53 in assay [11]; 3.49 in assay [15]; 0.253 in assay [17]. Besides, the composite z-score stood at 0.369 in [18], 1.03 in assay [19] and 0.208 in [20]. For the same compound, the z-score in assay [8] was -1.88 (inactive); in assay [12], -0.336 (inactive); in [13], -0.029 (inactive); in assay [14], -0.183 (inactive); in assay [16], 1.11 (inactive).

`COC(=O)[C@H]1N=C(c2ccc(OCCCO)cc2)O[C@H]1c1ccccc1CN=[N+]=[N-]`: the composite z-score is 1.03 in [1]; -0.872 in [2]; 0.0544 in assay [3]; -0.202 in [4]; -0.525 in assay [5]; 0.526 in assay [6]. Moreover, the composite z-score in assay [7] was found to be 0.591; in [9] it was 0.906; in assay [10], 0.334; in [11] it was 0.943; in assay [15], 1.84; in [17], 0.992. Further, the composite z-score in assay [18] was -0.0277; in assay [19] it was 0.27; in assay [20], -0.131. The z-score was 4.14 (inactive) in assay [8]; -0.363 (inactive) in assay [12]; -0.225 (inactive) in assay [13]; 0.444 (inactive) in assay [14]; 0.887 (inactive) in assay [16].

On to `COCCOC(=O)N1C(=O)[C@@]2(c3cc(C#CC4(O)CCCCCC4)ccc31)[C@H](C(=O)NC[C@H](O)c1ccccc1)[C@H]1C(=O)O[C@H](c3ccccc3)[C@H](c3ccccc3)N1[C@@H]2c1ccc(OCCO)cc1`, for which the composite z-score in assay [1] is -0.38; in [2] it was -0.166; in assay [3] it was 0; in assay [4], 0.353; in assay [5] it was 0.672; in [6] it was 0.985. The composite z-score in assay [7] was 1.14; in [9], 0.409; in assay [10] it was -0.0994; in [11], 1.55; in assay [15], 2.33; in [17], -0.121. Also, the composite z-score in [18] is 1.78; in assay [19], 1.15; in assay [20], -0.0978. For the same compound, the z-score in assay [8] was 0.78 (inactive); in assay [12], 1.94 (inactive); in assay [13] it was 0.814 (inactive); in [14], 5.65 (inactive); in assay [16], 1.35 (inactive).

As for `C=C[C@@H](O)[C@H]1CC(c2ccccc2)=NO1`, the composite z-score was -0.0317 in [1]; -0.1 in assay [2]; -0.0692 in assay [3]; -0.105 in assay [4]; -0.138 in [5]; -0.37 in assay [6]. Moreover, the composite z-score in assay [7] is -0.262; in assay [9] it was 0.266; in [10], 0.172; in assay [11], -0.425; in assay [15] it was -0.141; in [17] it was -0.0339. Also, the composite z-score in assay [18] was -0.174; in [19], -0.872; in assay [20], -0.0844. For the same compound, the z-score in [8] is 1.6 (inactive); in assay [12] it was -0.347 (inactive); in assay [13] it was -0.954 (inactive); in assay [14], -0.657 (inactive); in [16] it was 1.13 (inactive).

As to `CC1CC/C=C\[C@H]2OC34C=CCN(Cc5ccccc5)C(=O)[C@H]3N(CCO)C(=O)[C@@H]4C2C(=O)O1` (stereo not given in full), the composite z-score in assay [1] was 0.767; in [2] it was 2.2; in assay [3], -0.0662; in assay [4], 1.1; in [5], -0.821; in assay [6], 1.86. Also, the composite z-score in [7] is 1.51; in [9] it was -0.253; in assay [10], -0.0994; in [11], 0.205; in assay [15], 1.27; in [17] it was -0.0042. Further, the composite z-score in assay [18] was -0.585; in assay [19], -0.127; in assay [20], -0.113. For the same compound, the z-score in assay [8] was 0.781 (inactive); in [12] it was -0.404 (inactive); in [13], -0.791 (inactive); in assay [14], 0.285 (inactive); in assay [16], 1.36 (inactive).

As to `COc1ccccc1CN1C(=O)c2ccccc2[C@@H](C(=O)NCC(C)C)[C@@H]1c1ccc(CO)cc1`, the composite z-score in assay [1] is 0.482; in assay [2], -0.117; in [3], 0.0342; in assay [4], -0.0779; in assay [5], 1.07; in assay [6] it was 0.869. Besides, the composite z-score in [7] was 0.7; in assay [9] it was 0.0346; in assay [10] it was -0.0994; in assay [11] it was -0.106; in assay [15], 2.18; in assay [17], -0.0042. The composite z-score was -0.081 in [18], -0.222 in assay [19] and -0.0398 in [20]. Besides, the z-score in [8] is -1.97 (inactive); in assay [12], 0.444 (inactive); in assay [13], -0.288 (inactive); in [14] it was 0.125 (inactive); in assay [16] it was 0.0616 (inactive).
